# From PubChem BioAssay (NCATS)
# Several values for one entry are separate records, joined by “and”; a condition that tells them apart may be missing. Equal values may be shown once. Records with an inconclusive call do not appear. A call without a number means that no potency is given here. Activity calls are given as the source filed them. Unless noted, calls follow the shape of the dose curve; as a rule, active = well fitted curve in the direction sought with a large enough effect; inconclusive = small, poorly fitted or top-dose-only effect, or another doubt; inactive = no such curve, though single readings can be large; an effect the other way counts as inactive or inconclusive.
# Assays:
# [1] = Validation screen for small molecules that induce genotoxicity in human embryonic kidney (HEK293T) cells expressing luciferase-tagged ELG1 (AID 493106); also: potency is read from the fitted curve at half-maximal effect
# Outline: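 qHTS format; 2,000 HEK293T ELG1-luc cells/well; 23 nL compound via pin tool; 16 hr, 37 °C/5% CO2; ONE-Glo, 30 min RT; luminescence read.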
# [2] = target: ATPase family AAA domain-containing protein 5 (Homo sapiens) (UniProt Q96QE3); experiment: Validation screen for small molecules that inhibit ELG1-dependent DNA repair in human embryonic kidney (HEK293T) cells expressing luciferase-tagged ELG1 (AID 493107);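 also: cells co-treated with the DNA-damaging agent 5-fluorouridine alongside compound; series mostly up to about 46 µM; inhibitors lower the ELG1-luciferase luminescence signal; nearly all actives have a fitted effect of over 70% in size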
# Outline: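 ELG1-luciferase HEK293T reporter; 5-fluorouridine + compound/DMSO, 16 hr, 37 °C, 5% CO2; ONE-Glo 30 min RT; luminescence read, qHTS format.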
# [3] = target: Thyrotropin-releasing hormone receptor (Homo sapiens) (UniProt P34981); experiment: qHTS for Small Molecule Agonists and Allosteric Enhancers of Human TRH Receptor: Validation Screen for Agonists (AID 493127;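 active = calcium activation more than 3 SD above the typical response in the agonist read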;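 also: intracellular calcium rise by fluo-8 fluorescence before TRH EC20 addition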); settings: TRH receptor agonist cell assay; at 2 µM; stronger effect = higher value
# Outline: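 Read-out: intracellular calcium release measured kinetically by FDSS (fluo-8, ex 480/em 530 nm), 1 reading/s after a 10-cycle baseline. TRHR cells, 2000/well, cultured 18 h at 33.5C, dye-loaded at room temp. Compound-evoked positive calcium signal flags agonists.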
# [4] = qHTS for Inhibitors of Cell Surface uPA Generation: Validation Assay (AID 493164);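 also: RAW 264.7 macrophage cells exposed to compound for 18 h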
# Outline: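 Compounds are titrated over seven points (2.45 nM–38.3 uM final) onto pre-plated RAW 264.7 cells and incubated for 18 h. Retained intracellular ATP, measured with ATP-Lite, indicates blocked lethal factor entry.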
# [5] = target: Galactokinase (Homo sapiens) (UniProt P51570); experiment: qHTS Validation Assay for Inhibitors of Human Galactokinase (GALK) (AID 493189)
# Outline: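 Luminescence from leftover ATP (Kinase-Glo Plus, 10 min) served as read-out after a 1 h room-temperature reaction of 5 nM GALK, 100 uM galactose and 35 uM ATP at pH8.0.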
# [6] = Validation screen for small molecules that induce DNA re-replication in SW480 colon adenocarcinoma cells (AID 504364)
# Outline: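 Read-out: total Hoechst intensity of nuclei by fluorescence scanning imager; hits raise the fraction of nuclei with elevated DNA content. Cells received compound for 48 hr at 37 C before a 40 min stain.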
# [7] = target: Phosphoglycerate kinase, glycosomal (Trypanosoma brucei brucei) (UniProt P07378); experiment: qHTS Validation Assay to Find Inhibitors of Phosphoglycerate Kinase (AID 504547)
# Outline: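 In TEA buffer (100mM, pH 7.6) containing 5mM MgCl2 and 0.01% Tween-20, the GAPDH-coupled PGK reaction proceeded for 60 minutes at room temperature before a single luminescence reading using Kinase-Glo Plus.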
# [8] = target: phosphoglycerate mutase (Leishmania major) (UniProt Q4Q090); experiment: qHTS Validation Assay to Find Inhibitors of Phosphoglycerate Mutase (AID 504548); settings: Potency: inhibition qHTS;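 also: end-point luminescence from Kinase-GloPlus after the PGAM reaction; series mostly up to about 58 µM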
# Outline: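 Inhibition of L. major PGAM was assessed by Kinase-GloPlus luminescence following a 45-minute room-temperature reaction with enzyme at 1.25nM final.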
# [9] = Nrf2 qHTS screen for inhibitors: Validation (AID 493153; active = well fitted inhibition curve with a large enough effect in the main read-out, with a control signal flat, not every such curve was filed as active); settings: Potency: luciferase luminescence; viability change: measured here: cytotoxicity max response
# Outline: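 Concentration-response test in A549 ARE_Fluc reporter cells (5% FBS OPTI-MEM), compound exposure 18-24 h at 37°C, 5% CO2. Cell viability measured first by CellTiter-Fluor fluorescence; ARE-driven luciferase luminescence then measured as Nrf2 activity.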
# [10] = target: Peptidyl-prolyl cis-trans isomerase NIMA-interacting 1 (Homo sapiens) (UniProt Q13526); experiment: qHTS Validation Assay to Find Inhibitors of Pin1 (AID 504536; active = well fitted inhibition curve with a large enough effect in the polarisation, with a control signal flat, not every such curve was filed as active; the % refers to the polarisation; also: potency is read from the fitted curve at half-maximal effect)
# Outline: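 Fluorescence polarization competition: compounds (titration) displace HiFluor-488-labeled Pin1-1b peptide from Pin1 (0.3 uM final) in pH 7.5 HEPES buffer with DTT, 10 min at room temperature; %Activity normalized to no-enzyme wells, curves fitted.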
# [11] = target: Ubiquitin carboxyl-terminal hydrolase 1 (Homo sapiens) (UniProt O94782); experiment: Inhibitors of USP1/UAF1: Pilot qHTS (AID 504865); also: nearly all actives have a fitted effect of over 35% in size; also: potency is read from the fitted curve at half-maximal effect
# Outline: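 1nM USP1/UAF1 + cpd, 15 min RT; start w/ Ub-Rho 150nM final; kinetic FL 480/540 nm, 6 reads q60 s. Buffer 50mM HEPES pH 7.8, 0.5mM EDTA, 1mM TCEP, 0.01% Tween-20, 0.1 mg/ml BSA.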
# [12] = qHTS for Inhibitors of ATXN expression: Validation of Cytotoxic Assay (AID 588349)
# Outline: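 Cytotoxicity counter-screen: HEK293 cells exposed to compound titrations, 72 hr, 37 degrees C. Read-out is intracellular ATP (CellTiter Glo luminescence) as a viability measure.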
# [13] = qHTS for Inhibitors of ATXN expression: Validation (AID 588378); also: series mostly up to about 57 µM; nearly all actives have a fitted effect of over 75% in size
# Outline: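 Cells: HEK293-ATXN2-FFLuc, phenol-red free DMEM, 2 h attachment. Compound pin-transfer, 24 h, 37 degrees C, 5% CO2. CellTiter-Fluor 30 min, Ex405/Em525; Bright-Glo 5 min, luminescence 2 s exposure.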
# [14] = target: DNA dC->dU-editing enzyme APOBEC-3G (Homo sapiens) (UniProt Q9HC16); experiment: qHTS for inhibitors of Vif-A3G interactions: Validation (AID 588379)
# Outline: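 Yellow fluorescence (Ex 488, Em 500-530) of Vif-coexpressing HeLa A3G-eYFP cells, scanned by Acumen cytometer, reports blocked A3G degradation. Cells plated at 700/well overnight at 37 deg C before compound addition, then a further overnight compound incubation at 37 deg C.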
# Sequence of phosphoglycerate mutase (Leishmania major) (Q4Q090 1-553): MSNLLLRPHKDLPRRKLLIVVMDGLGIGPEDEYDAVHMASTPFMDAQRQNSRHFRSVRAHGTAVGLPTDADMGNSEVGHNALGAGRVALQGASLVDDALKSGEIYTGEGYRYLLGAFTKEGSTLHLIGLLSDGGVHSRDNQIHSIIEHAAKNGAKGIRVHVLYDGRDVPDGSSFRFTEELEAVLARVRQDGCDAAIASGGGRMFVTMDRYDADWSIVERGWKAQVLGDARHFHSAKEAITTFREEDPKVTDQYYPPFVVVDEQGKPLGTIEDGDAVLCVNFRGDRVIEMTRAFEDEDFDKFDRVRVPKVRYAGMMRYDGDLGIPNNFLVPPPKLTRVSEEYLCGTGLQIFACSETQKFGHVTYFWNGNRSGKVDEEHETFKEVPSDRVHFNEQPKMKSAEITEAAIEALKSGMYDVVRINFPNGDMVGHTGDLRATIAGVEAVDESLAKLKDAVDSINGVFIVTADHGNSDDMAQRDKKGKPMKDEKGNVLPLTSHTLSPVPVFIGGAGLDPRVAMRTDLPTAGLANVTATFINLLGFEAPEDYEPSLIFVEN
# Sequence of Galactokinase (Homo sapiens) (P51570 whole entry, looked up): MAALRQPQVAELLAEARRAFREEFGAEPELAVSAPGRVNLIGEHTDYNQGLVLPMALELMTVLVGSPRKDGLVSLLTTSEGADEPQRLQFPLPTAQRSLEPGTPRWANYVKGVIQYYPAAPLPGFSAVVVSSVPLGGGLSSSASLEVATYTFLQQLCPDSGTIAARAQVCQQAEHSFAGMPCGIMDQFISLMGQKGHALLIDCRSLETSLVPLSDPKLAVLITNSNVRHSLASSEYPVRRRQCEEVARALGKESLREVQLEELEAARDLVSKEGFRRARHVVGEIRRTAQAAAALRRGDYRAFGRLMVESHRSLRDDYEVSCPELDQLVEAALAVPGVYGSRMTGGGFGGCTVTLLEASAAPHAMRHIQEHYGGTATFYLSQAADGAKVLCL
# Sequence of Peptidyl-prolyl cis-trans isomerase NIMA-interacting 1 (Homo sapiens) (Q13526 whole entry, looked up): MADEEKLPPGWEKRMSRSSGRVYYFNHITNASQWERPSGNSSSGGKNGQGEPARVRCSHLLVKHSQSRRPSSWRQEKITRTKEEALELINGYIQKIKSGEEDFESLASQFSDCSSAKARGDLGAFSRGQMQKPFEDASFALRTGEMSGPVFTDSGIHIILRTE
# Sequence of Phosphoglycerate kinase, glycosomal (Trypanosoma brucei brucei) (P07378 whole entry, looked up): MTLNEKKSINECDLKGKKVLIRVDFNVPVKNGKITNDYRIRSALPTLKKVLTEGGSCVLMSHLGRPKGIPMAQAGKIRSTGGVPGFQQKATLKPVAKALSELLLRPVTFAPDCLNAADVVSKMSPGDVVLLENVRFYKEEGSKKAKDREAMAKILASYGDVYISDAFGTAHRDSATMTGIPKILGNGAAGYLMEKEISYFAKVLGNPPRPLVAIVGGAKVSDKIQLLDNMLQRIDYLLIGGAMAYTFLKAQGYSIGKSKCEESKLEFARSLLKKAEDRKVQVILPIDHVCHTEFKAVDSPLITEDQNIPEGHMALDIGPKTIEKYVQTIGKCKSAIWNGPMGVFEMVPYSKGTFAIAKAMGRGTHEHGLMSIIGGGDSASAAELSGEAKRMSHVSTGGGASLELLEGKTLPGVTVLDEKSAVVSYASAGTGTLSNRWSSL
# Sequence of Thyrotropin-releasing hormone receptor (Homo sapiens) (P34981 whole entry, looked up): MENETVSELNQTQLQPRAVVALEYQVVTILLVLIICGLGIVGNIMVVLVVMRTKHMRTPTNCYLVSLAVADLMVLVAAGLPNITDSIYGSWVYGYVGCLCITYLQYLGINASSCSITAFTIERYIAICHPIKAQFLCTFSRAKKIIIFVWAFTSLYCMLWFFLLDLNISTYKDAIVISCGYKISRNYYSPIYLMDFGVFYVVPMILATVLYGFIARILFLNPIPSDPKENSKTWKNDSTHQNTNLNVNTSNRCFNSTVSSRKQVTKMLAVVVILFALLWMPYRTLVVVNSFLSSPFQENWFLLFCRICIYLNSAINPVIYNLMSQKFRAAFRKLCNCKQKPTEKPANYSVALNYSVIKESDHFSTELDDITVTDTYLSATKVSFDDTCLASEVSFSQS
# Sequence of ATPase family AAA domain-containing protein 5 (Homo sapiens) (Q96QE3 whole entry, looked up, the tested form may be a part): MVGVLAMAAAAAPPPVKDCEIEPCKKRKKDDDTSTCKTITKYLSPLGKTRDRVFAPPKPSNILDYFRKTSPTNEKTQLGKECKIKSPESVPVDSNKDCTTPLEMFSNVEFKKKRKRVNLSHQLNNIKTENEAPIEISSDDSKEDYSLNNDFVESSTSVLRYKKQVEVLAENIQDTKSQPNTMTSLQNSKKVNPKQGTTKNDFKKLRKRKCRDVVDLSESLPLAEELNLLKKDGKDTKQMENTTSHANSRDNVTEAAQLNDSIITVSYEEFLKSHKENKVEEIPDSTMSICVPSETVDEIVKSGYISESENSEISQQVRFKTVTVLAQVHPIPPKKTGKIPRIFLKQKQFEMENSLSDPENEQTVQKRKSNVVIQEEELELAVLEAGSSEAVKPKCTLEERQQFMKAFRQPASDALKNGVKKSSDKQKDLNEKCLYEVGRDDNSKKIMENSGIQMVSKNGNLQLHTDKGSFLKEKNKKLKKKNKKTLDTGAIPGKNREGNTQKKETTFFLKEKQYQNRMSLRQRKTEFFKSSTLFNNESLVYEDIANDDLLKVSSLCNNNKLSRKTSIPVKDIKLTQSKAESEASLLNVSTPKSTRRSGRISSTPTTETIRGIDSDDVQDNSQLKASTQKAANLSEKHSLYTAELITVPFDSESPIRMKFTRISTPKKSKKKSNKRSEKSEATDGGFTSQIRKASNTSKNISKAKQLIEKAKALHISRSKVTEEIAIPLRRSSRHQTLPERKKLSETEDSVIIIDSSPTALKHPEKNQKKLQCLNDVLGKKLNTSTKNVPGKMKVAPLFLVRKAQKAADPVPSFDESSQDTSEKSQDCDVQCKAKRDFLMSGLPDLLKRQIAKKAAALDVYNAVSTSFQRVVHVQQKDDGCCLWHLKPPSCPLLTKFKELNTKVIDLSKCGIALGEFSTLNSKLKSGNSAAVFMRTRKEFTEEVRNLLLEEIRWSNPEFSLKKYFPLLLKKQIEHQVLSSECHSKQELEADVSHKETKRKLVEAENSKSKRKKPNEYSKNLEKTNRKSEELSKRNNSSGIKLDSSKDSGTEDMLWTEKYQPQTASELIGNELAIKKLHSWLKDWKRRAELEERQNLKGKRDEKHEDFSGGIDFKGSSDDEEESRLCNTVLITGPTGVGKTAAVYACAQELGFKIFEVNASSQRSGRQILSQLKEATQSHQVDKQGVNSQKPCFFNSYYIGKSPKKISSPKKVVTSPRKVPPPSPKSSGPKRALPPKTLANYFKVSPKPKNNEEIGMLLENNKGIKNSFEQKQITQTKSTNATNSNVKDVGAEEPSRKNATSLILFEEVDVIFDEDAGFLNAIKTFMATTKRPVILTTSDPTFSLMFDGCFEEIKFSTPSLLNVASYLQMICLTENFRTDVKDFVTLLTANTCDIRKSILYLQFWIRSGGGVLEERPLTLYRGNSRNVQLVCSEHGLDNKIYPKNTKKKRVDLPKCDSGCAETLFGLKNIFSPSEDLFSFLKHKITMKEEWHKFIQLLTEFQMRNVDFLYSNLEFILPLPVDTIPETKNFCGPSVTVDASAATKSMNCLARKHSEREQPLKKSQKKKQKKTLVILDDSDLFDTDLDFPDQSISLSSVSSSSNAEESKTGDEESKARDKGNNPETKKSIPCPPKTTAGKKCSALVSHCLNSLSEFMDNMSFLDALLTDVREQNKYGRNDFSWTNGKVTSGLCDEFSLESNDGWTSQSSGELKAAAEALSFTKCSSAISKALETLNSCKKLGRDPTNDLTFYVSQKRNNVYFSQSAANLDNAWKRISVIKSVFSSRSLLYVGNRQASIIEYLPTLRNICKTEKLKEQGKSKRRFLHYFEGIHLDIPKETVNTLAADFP
# Sequence of Ubiquitin carboxyl-terminal hydrolase 1 (Homo sapiens) (O94782 whole entry, looked up): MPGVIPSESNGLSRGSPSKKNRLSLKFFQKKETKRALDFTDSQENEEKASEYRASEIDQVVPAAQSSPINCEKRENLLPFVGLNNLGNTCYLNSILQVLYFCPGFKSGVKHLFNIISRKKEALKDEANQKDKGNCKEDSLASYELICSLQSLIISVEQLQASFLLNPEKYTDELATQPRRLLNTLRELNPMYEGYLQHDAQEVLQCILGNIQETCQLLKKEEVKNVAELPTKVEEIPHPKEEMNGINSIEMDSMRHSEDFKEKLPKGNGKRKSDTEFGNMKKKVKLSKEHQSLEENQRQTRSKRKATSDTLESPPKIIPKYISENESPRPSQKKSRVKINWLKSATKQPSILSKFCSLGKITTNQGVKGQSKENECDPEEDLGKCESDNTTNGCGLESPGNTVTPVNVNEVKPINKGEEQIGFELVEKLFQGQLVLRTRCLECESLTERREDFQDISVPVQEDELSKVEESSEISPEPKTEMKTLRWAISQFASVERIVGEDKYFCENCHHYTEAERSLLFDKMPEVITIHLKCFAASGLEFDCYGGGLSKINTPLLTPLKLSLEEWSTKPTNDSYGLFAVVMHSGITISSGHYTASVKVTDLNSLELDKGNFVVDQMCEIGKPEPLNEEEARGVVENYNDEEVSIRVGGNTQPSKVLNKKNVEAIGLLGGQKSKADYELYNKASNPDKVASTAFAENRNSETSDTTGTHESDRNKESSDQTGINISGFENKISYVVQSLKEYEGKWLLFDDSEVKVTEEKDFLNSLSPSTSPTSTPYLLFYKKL
# Sequence of DNA dC->dU-editing enzyme APOBEC-3G (Homo sapiens) (Q9HC16 whole entry, looked up): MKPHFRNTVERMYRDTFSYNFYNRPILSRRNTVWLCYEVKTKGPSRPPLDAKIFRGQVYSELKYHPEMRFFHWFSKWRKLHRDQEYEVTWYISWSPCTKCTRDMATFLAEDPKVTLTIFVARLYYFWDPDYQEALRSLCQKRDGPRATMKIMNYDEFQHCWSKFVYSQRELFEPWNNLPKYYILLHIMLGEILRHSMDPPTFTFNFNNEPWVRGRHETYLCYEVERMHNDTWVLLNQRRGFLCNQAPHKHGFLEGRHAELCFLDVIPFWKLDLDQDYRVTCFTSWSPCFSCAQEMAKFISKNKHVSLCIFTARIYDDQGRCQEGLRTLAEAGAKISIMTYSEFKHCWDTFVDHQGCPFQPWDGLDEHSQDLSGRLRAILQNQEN
Structure (SMILES),Potency [1],Potency [2],activation [3],outcome [4],Potency [5],Potency [6],Potency [7],Potency [8],Potency [9],viability change [9],Potency [10],Potency [11],Potency [12],Potency [13],Potency [14]
CCCCCC(O)c1cccc(OCc2ccc3ccccc3n2)c1 (centres undefined),inactive,inactive,-5.62% (inactive),inactive,inactive,inactive,inactive,inactive,–,–,–,–,–,–,–
CN(C)CCCO[C@@H]1[C@H]2OC(C)(C)O[C@H]2O[C@@H]1[C@H](O)CO,inactive,inactive,–,inactive,–,–,inactive,inactive,inactive,3.16%,inactive,inactive,inactive,inactive,–
C=CC(C)=C[C@@]1(C)SC(=O)C(C)=C1O,inactive,inactive,–,inactive,–,–,inactive,inactive,inactive,1.42%,inactive,inactive,inactive,inactive,–
CC(C)CC(NP(=O)(O)O[C@@H]1O[C@@H](C)[C@H](O)[C@@H](O)[C@H]1O)C(=O)NC(Cc1c[nH]c2ccccc12)C(=O)O (some centres undefined),inactive,inactive,–,inactive,–,–,inactive,inactive,inactive,-0.0491%,inactive,inactive,inactive,inactive,–
CCN(CC)c1ncnc2c1ncn2[C@@H]1O[C@H](COP(=O)(O)OP(=O)(O)C(Br)(Br)P(=O)(O)O)[C@@H](O)[C@H]1O,inactive,inactive,–,inactive,–,–,inactive,inactive,inactive,-6.83%,–,inactive,inactive,inactive,–
Nc1nc(Cl)nc2c1ncn2[C@@H]1O[C@H](CO)[C@@H](O)[C@H]1O,inactive,inactive,–,inactive,–,–,inactive,inactive,inactive,-2.02%,inactive,inactive,inactive,–,–
CC(=O)/C=C1\C(=O)N(C)c2ccccc21,inactive,inactive,–,inactive,–,–,inactive,inactive,inactive,-4.33%,inactive,inactive,–,–,–
C[N+]1(C)C2CC(OC(=O)[C@H](CO)c3ccccc3)CC1C1OC12 (some centres undefined),inactive,inactive,–,inactive,–,–,inactive,inactive,inactive,3.14% and -2.67%,inactive,inactive,inactive,–,–
NC(=S)c1ccc[n+]([C@@H]2O[C@@H](COP(=O)([O-])OP(=O)(O)OC[C@H]3O[C@@H](n4cnc5c(N)ncnc54)[C@H](OP(=O)(O)O)[C@@H]3O)C(O)C2O)c1 (some centres undefined),inactive,inactive,–,inactive,–,–,inactive,inactive,inactive,-6.67%,19 µM (active),inactive,–,inactive,–
O=C(O)[C@@H]1C[C@H](C(=O)O)N1,inactive,–,-0.25% (inactive),inactive,inactive,inactive,inactive,inactive,inactive,12.1%,inactive,inactive,inactive,inactive,–
Oc1cc2c(cc1O)CN(C(=S)NCCc1ccc(Cl)cc1)CCC2,inactive,–,2.62% (inactive),inactive,inactive,–,inactive,inactive,inactive,-1.93%,inactive,–,inactive,inactive,inactive
CN1CCc2ccccc2Cc2[nH]c3ccccc3c2CC1,inactive,–,0.5% (inactive),inactive,inactive,inactive,inactive,inactive,inactive,-10.2%,inactive,inactive,inactive,inactive,–
CN1CCc2cccc3c2C1Cc1ccc(O)c(O)c1-3 (centres undefined),inactive,–,0.125% (inactive),inactive,inactive,–,inactive,inactive,inactive,0.0644%,inactive,inactive,–,–,–
COc1ccc(/C=C/C(=O)Nc2ccccc2C(=O)O)cc1OC,1.64 µM (active),–,-5.44% (inactive),inactive,inactive,inactive,inactive,inactive,–,–,inactive,–,inactive,–,–
CCCCCCCC/C=C\CCCCCCCC(=O)NCCO,inactive,–,1.25% (inactive),inactive,inactive,inactive,inactive,inactive,–,–,inactive,–,inactive,inactive,inactive
Fc1cccc(/C=N/N=C/c2cccc(F)c2)c1,23.1 µM (active),–,-7.56% (inactive),inactive,inactive,inactive,inactive,inactive,inactive,1.98%,inactive,inactive,inactive,inactive,–
NC[C@H]1O[C@@H](n2cnc3c(N)ncnc32)[C@H](O)[C@@H]1O,inactive,inactive,–,inactive,–,–,inactive,inactive,–,–,inactive,inactive,–,inactive,–
O=C(/C=C/c1ccc(O)c(O)c1)OCCc1ccccc1,20.6 µM (active),–,0.812% (inactive),inactive,inactive,–,inactive,inactive,inactive,-1.73%,inactive,–,–,inactive,–
Ic1ccc(N2CCN(Cc3c[nH]c4ncccc34)CC2)cc1,inactive,–,3.5% (inactive),inactive,inactive,inactive,inactive,inactive,–,–,–,50.1 µM (active),–,–,–
OC[C@H]1O[C@@H](n2cnc3c(NC4CCCCC4)ncnc32)[C@H](O)[C@@H]1O,inactive,–,0.562% (inactive),inactive,inactive,inactive,inactive,inactive,inactive,2.64%,inactive,inactive,–,inactive,–
